Only some compounds are listed: those with a hit (about 2.2% of all), similar ones and a draw of the others.
Abeta yeast res: qHTS for compounds that reverse cellular toxicity of Amyloid beta (A-beta) peptide in yeast: Primary Screen; yeast expressing A-beta42, growth rescue, OD600, 48 h; response scale: 0% DMSO, 100% iron-clioquinol control; Potency, µM (titrated, usually from 46.1 µM), actives largely listed as activators; hit rate 0.063% among 410,000; AID 1347071, 2019; further: nearly all actives have a fitted effect of over 55% in size
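Growth rescue measured by 600 nm absorbance after 48 h yeast culture at 30 C with compound. Values normalized between DMSO and an equimolar ferric chloride plus clioquinol control.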
Mito fusion act: qHTS Assay for Small Molecule Inhibitors of Mitochondrial Division or Activators of Mitochondrial Fusion; S. cerevisiae fusion-defective mutant growth rescue, CellTiterGlo 48 h; Potency, µM (doses to about 46.1 µM), inactives show at the highest dose growth rescue (activation), most hits filed as activators; hit rate 0.23% among 320,000; AID 485298, 2010; further: % of control where 0% means no effect; nearly all actives have a fitted effect of over 45% in size
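S. cerevisiae fusion-defective temperature-sensitive mutants (e.g. fzo1-1, mgm1-5) grown 48 h at 37C in YPEG (ethanol/glycerol non-fermentable) medium with 23 nl compound per well; growth rescue read as CellTiterGlo luminescence.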
FUS suppressor: qHTS for Suppressors of FUS Proteinopathy: Primary screen using FUS-linked yeast assay. S. cerevisiae FUS-expressing, growth rescue, OD600, 24 h. Potency, µM (top dose mostly 76.6 µM), most hits filed as activators. hit rate 0.24% among 390,000;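 further: plate controls were DMSO vehicle for no effect and reference control for full effect; nearly all actives have a fitted effect of over 55% in size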
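Cultures pregrown in 2.5% raffinose medium are shifted to minimal medium containing 2% galactose to express toxic FUS. Compounds are tested at several concentrations. After 24hr at 30C, growth is quantified at 600 nm absorbance.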
aSyn rescue: qHTS of alpha-syn Inhibitors. Yeast expressing alpha-synuclein, growth rescue, BacTiter-Glo, 24 h. Potency, µM (series often up to 46.1 µM), for the others: at the highest dose growth rescue (activation), actives largely listed as activators. hit rate 0.14% among 370,000; further: % of control where 0% means no effect; nearly all actives have a fitted effect of over 65% in size
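Galactose-induced alpha-syn yeast (OD600=0.02, raffinose-pregrown) + pinned cpd, 24 hr, 30 deg C; growth by BacTiter-Glo luminescence. Growth restoration scores as activation.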
TDP43 rescue: qHTS of TDP-43 Inhibitors | TDP-43 expressing yeast growth rescue, BacTiter-Glo, 24 h | AID 652104, 2013 | hit rate 1.8% among 410,000 | Potency, µM (top dose mostly 46.1 µM), inactives show top-dose growth rescue (activation), usual class: activators; further: % of control where 0% means no effect; nearly all actives have a fitted effect of over 50% in size
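In this qHTS, compounds that restore growth of yeast expressing TDP-43 appear as activators. Cells (OD600=0.02, galactose medium, raffinose-pregrown) are incubated with compound 24 hr at 30 deg C and growth is quantified by BacTiter-Glo.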
Active calls of the source: *; i = inactive; u = inconclusive; x = no result given; [ ] = dose if it differs, or a comment. The call rests on the fitted dose curve; in most records, active means well fitted curve in the direction sought with a large enough effect; inconclusive means small, poorly fitted or top-dose-only effect, or another doubt; inactive means no such curve, though single readings can be large; an effect the other way counts as inactive or inconclusive. Potency means the concentration at half of the fitted maximal effect.

SMILES | Abeta yeast res | Mito fusion act | FUS suppressor | aSyn rescue | TDP43 rescue
Cc1ccccc1-c1nc2c(c(SCc3cccc(Cl)c3)n1)Cc1c(CO)cnc(C)c1O2 | i | x | i | x | 13%
COc1cc(NC(=S)NCCCN2CCOCC2)cc(OC)c1OC | i | -4% | i | 0% | -6%
COC[C@@H]1CCCN1c1ccc2c(c1)O[C@H]1CCN(C1)S2(=O)=O | x | x | i | x | x
COc1cc(/C=C/CNC[C@H]2O[C@@H](n3cnc4c(=O)[nH]c(N)nc43)[C@H](O)[C@@H]2O)ccc1O | i | x | i | -4% | -9%
COc1cc(C)cc2oc(=O)c(CC(=O)N3CCN(C(=O)C4COc5ccccc5O4)CC3)c(C)c12 (stereo not given) | i | 2% | i | 1% | -2%
O=C(NNC(=S)Nc1cccc(C(F)(F)F)c1)c1ccccc1Cl | u | 8% | i | -2% | 2%
Cc1oc2ncn(CC(C)C)c(=O)c2c1C(=O)NCCc1ccc(Cl)cc1 | i | x | i | x | 27%
CC(C)(C#N)Cc1cc(CC(C)(C)C#N)cc(C(C)(C)C)c1 | i | -1% | i | -10% | -20%
O=C1Nc2c(Cl)cc(Cl)cc2C1=O | i | x | i | 4% | -91%
CCCCCC1CCC(c2n[nH]c(=S)n2C)CC1 (stereo not given) | u | u | i | 8% | 14µM*
O=C(Nc1ccccn1)c1ccc(Br)s1 | i | 1% | i | -7% | 6.3µM*
CCOC(=O)CCSc1nc2c(c(C(F)(F)F)c1C#N)CCC2 | i | 18% | i | 8% | 13µM*
C=CCC[C@H](Cc1ccc(F)cc1)C(=O)OC[C@@H](C)NC(=O)[C@@H](CC=C)CC(=O)N[C@H](CO)Cc1ccccc1 | i | x | 25µM* | -3% | -2%
Cc1ccc(NC2(C#N)CCCC2)cc1 | i | x | i | -2% | -19%
Cc1ccc(-c2cc(C(=O)OC3CCOC3=O)c3ccccc3n2)c(C)c1 (stereo not given) | i | 2% | i | -10% | 18µM*
CC(C)(C)OC(=O)NCCCC[C@H](NC(=O)c1nc[nH]c1C(=O)NC(c1ccccc1)c1ccccc1)C(=O)OC(C)(C)C | i | -1% | 16µM* | 8% | -8%
Cc1cc(Br)c2c(c1)/C(=C/C(=O)c1cccs1)C(=O)N2 | i | 0% | i | 10% | -21%[9.22 µM]
COc1ccc(-c2ccc(CN3C(C(C)C)C(=O)N(Cc4cn(CCC5OCCO5)nn4)CCS3(=O)=O)cc2)cc1OC (stereo not given) | i | x | u | -1% | 0%
COc1cccc(C(C)(O)c2nc(-c3cccc(C(C)C)c3)cs2)c1 (stereo not given) | i | x | u | -18% | 18µM*
O=C(CC(=O)c1ccccc1O)c1cccc(F)c1 | i | -2% | x | 13µM* | -24%
O=C(CCCOc1cccc(Br)c1)NCCOc1ccccc1 | i | 0% | i | 10% | 13µM*
Cc1c(C(=O)NCc2ccc3c(c2)OCO3)oc2ccccc12 | i | u | i | 4% | 16µM*
Cc1ccc(NC(=O)Nc2cccs2)c(Cl)c1 | i | 4% | i | -19% | 13µM*
CCCn1c2ccccc2c2nnc(SCC(=O)OCC)nc21 | i | 25% | i | -5% | 22%
COc1ccc(Oc2ncnc3sccc23)cc1 | i | 2% | i | -6% | u
SMILES | Abeta yeast res | Mito fusion act | FUS suppressor | aSyn rescue | TDP43 rescue
COc1ccccc1C(=O)Nc1nnc(-c2ccc(F)cc2)o1 | i | -4% | i | -2% | 1%
Cc1ccc(NS(=O)(=O)c2ccc3[nH]c4c(c3c2)CCCCCC4)cc1 | i | x | i | x | 14µM*
COc1ccc(C2=CC(=O)C[C@H](c3ccc(F)cc3)C2)cc1OC | i | u | i | 0% | 22µM*
O=C(COCc1cc(-c2cccs2)on1)NCc1ccccc1Cl | i | x | i | x | 13µM*
CC(=O)C(=Cc1cccc(C#N)c1)C(=O)c1ccccc1 | i | x | i | u | u
O=C(CCOc1ccccc1)N(Cc1cccnc1)c1nc2c(F)cccc2s1 | i | x | i | x | 5%
CC(=O)Nc1ccc(NC(=O)CSc2nnc(-c3cccs3)n2N)cc1 | i | 3% | i | 1% | -17%
CSc1ccccc1OCc1cc(C(=O)NCc2csc(C(C)C)n2)no1 | i | -3% | i | -2% | u
Fc1ccc(-c2nc3ccc(Cl)cn3c2Cc2ccccc2)cc1 | i | x | i | 23% | 35µM*
CN1CCSc2ccc(C(=O)NCc3cccc(Br)c3)cc21 | i | 2% | i | 5% | 16µM*
O=C1[C@@H]2CSC(c3ccc(F)cc3)N2C(=O)N1c1ccc(Cl)cc1 (stereo not given in full) | i | x | i | x | 14µM*
COc1ccc(NC(=O)Oc2ccccc2)cc1Cl | i | -1% | i | 10% | 18µM*
Cc1ccccc1OCC(=O)NNC(=S)NC(=O)c1ccccc1[N+](=O)[O-] | i | -9% | i | 0% | 0%
COc1cc(C)c(S(=O)(=O)N2CCCC2)cc1C | u | -10% | i | 14µM* | 6%
COc1ccc(OC)c(CCNC(=O)C2=C(C)C(=O)OC23CCC(C)CC3)c1 (stereo not given) | i | x | i | x | 22%
COc1ccc(CN2C(=O)c3cccnc3C2Nc2ccc(OC)c(Cl)c2)cc1 (stereo not given) | i | 8% | 32µM* | 1% | -7%
O=C(c1ccc(F)cc1F)N1CCN(c2ncccn2)CC1 | i | 2% | i | 0% | -4%
CCOC(=O)[C@H]1[C@H]2COc3ccc(OC)cc3[C@H]2N2C(=O)CNC(=O)[C@@]12C | i | -9% | i | -2% | -13%
COC(=O)CC1(c2cccc3ccccc23)C(=O)c2ccccc2C1=O | i | 5% | i | 6% | 22µM*
COCCn1c(-c2ccccc2)c(C)n2c3c(=O)n(C)c(=O)n(C)c3nc12 | i | x | i | 2% | 28%
